The results in this text go back to the supplement of paper PMC12350171.

Structures can show the parent of a compound that is named as a salt.

In the assay the test system is Haemophilus parainfluenzae. Put plainly: growth AUC normalised to DMSO control (fraction of control); higher = less growth inhibition, active = hit call of the paper. The following applies: 20 µM. An outline of the steps:
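For the AUC endpoint, growth curves were integrated by the trapezoidal rule up to the exponential-to-stationary transition and normalised to DMSO controls on the same plate. The curves came from OD578 readings taken hourly for 24 h, in three biological replicates. Pathogens had been passaged anaerobically twice and inoculated at an OD578 of 0.01 into pre-reduced mGAM plates carrying 20 μM compound and 1% DMSO, sealed with breathable membranes. Medium for Haemophilus parainfluenzae also contained hemin and NAD.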
Take `N=C(N)NC(=O)Cc1c(Cl)cccc1Cl` [Guanfacine hydrochloride]: the “growth AUC normalised to DMSO control” value was 1.01 (inactive). Then `Nc1nc(NC2CC2)c2ncn([C@H]3C=C[C@@H](CO)C3)c2n1` [Abacavir sulfate], with 0.979 (inactive); and `CCN[C@H]1CN(CCCOC)S(=O)(=O)c2sc(S(N)(=O)=O)cc21` [Brinzolamide], with 0.946 (inactive); and `Cn1c(=O)c2nc[nH]c2n(C)c1=O` [Theophylline monohydrate], with 0.98 (inactive).

Consider `CN(C)C/C=C(/c1ccc(Br)cc1)c1cccnc1` [Zimelidine dihydrochloride monohydrate], for which the “growth AUC normalised to DMSO control” value is 0.972 (inactive).

As for `NCc1ccccc1CC(=O)N[C@@H]1C(=O)N2C(C(=O)O)=C(CSc3nnnn3CC(=O)O)CS[C@H]12` [Ceforanide], the “growth AUC normalised to DMSO control” value is 0.0189 (active). Then `C[C@]12C=CC(=O)C=C1CC[C@H]1[C@@H]3C[C@@H](O)[C@](O)(C(=O)CO)[C@@]3(C)C[C@H](O)[C@@]12F` [Triamcinolone], with 1.01 (inactive).

For the compound `Cc1ccc2c(c1)c1c3n2CCNC3CCC1` (stereo not drawn) [Pirlindole mesylate], the “growth AUC normalised to DMSO control” value is 0.995 (inactive). Next, `Cn1c(=O)c2[nH]cnc2n(C)c1=O` [Aminophylline]: 1.04 (inactive); `CCOc1ccccc1OCC1CNCCO1` (stereo not drawn) [Viloxazine hydrochloride]: 0.967 (inactive); `CCCNC(C)C(=O)Nc1ccccc1C` (stereo not drawn) [Prilocaine hydrochloride]: 1.01 (inactive).

Turning to `O=C1Cc2cc(CCN3CCN(c4nsc5ccccc45)CC3)c(Cl)cc2N1` [Ziprasidone  hydrochloride monohydrate], the “growth AUC normalised to DMSO control” value was 1.03 (inactive). Next, `COc1ccccc1O` [Guaiacol]: 0.998 (inactive); `CCn1cc(C(=O)O)c(=O)c2cnc(N3CCNCC3)nc21` [Pipemidic acid]: 0.915 (inactive). Then `CCCN(CCC)C(=O)C(CCC(=O)O)NC(=O)c1ccccc1` (stereo not drawn) [Proglumide], with 1.03 (inactive). Next, `OC(CCCN1CCCCC1)(c1ccccc1)c1ccccc1` [Diphenidol hydrochloride]: 1 (inactive); `C#C[C@]1(O)CC[C@H]2[C@@H]3CCC4=Cc5oncc5C[C@]4(C)[C@H]3CC[C@@]21C` [Danazol]: 0.908 (inactive). Regarding `COc1ccc2c3c1O[C@H]1C[C@@H](O)C=C[C@@]31CCN(C)C2` [Galanthamine hydrobromide], the “growth AUC normalised to DMSO control” value was 0.988 (inactive). Regarding `CCC(Cc1c(I)cc(I)c(N)c1I)C(=O)O` (stereo not drawn) [Iopanoic acid], the “growth AUC normalised to DMSO control” value is 0.971 (inactive). Then `NC[C@@H]1O[C@H](O[C@H]2[C@@H](O)[C@H](O[C@@H]3[C@@H](O)[C@H](N)C[C@H](N)[C@H]3O[C@H]3O[C@H](CO)[C@@H](O)[C@H](O)[C@H]3N)O[C@@H]2CO)[C@H](N)[C@@H](O)[C@@H]1O` [Paromomycin sulfate], with 0.88 (inactive); and `Clc1ccc2c(c1)CCc1cccnc1C2=C1CCNCC1` [Desloratadine], with 1.03 (inactive); and `CN(CCOc1ccc(CC2SC(=O)NC2=O)cc1)c1ccccn1` (stereo not drawn) [Rosiglitazone hydrochloride], with 1.06 (inactive). Next, `CNCC(O)c1ccc(OC(=O)C(C)(C)C)c(OC(=O)C(C)(C)C)c1` (stereo not drawn) [Dipivefrin hydrochloride]: 0.986 (inactive); `CCCCCCCCCCCCCCCC[N+](C)(C)CCN(Cc1ccc(OC)cc1)c1ncccn1` [Thonzonium bromide]: 0.978 (inactive); `CC(=O)Oc1cccc2c1C(=O)c1c(OC(C)=O)cc(C(=O)O)cc1C2=O` [Diacerein]: 0.779 (active). `CC(=O)S[C@@H]1CC2=CC(=O)CC[C@]2(C)[C@H]2CC[C@@]3(C)[C@@H](CC[C@@]34CCC(=O)O4)[C@H]12` [Spironolactone]: the “growth AUC normalised to DMSO control” value was 0.891 (inactive). Then `O=C(CCNNC(=O)c1ccncc1)NCc1ccccc1` [Nialamide], with 1.01 (inactive); and `O=S(=O)(O)CCS` [Coenzyme M], with 1.06 (inactive); and `CC1COc2c(N3CCN(C)CC3)c(F)cc3c(=O)c(C(=O)O)cn1c23` (stereo not drawn) [Ofloxacin], with 0.0492 (active).

For the compound `CC(=O)Nc1c(I)c(C(=O)N[C@H]2C(O)O[C@H](CO)[C@@H](O)[C@@H]2O)c(I)c(N(C)C(C)=O)c1I` (stereo partly drawn) [Metrizamide], the “growth AUC normalised to DMSO control” value was 0.984 (inactive). Then `Nc1nc2ccc(OC(F)(F)F)cc2s1` [Riluzole hydrochloride], with 1.01 (inactive). Then `CN(C)c1nc(N(C)C)nc(N(C)C)n1` [Altretamine], with 1.05 (inactive). Then `Cc1c(NC(=O)c2cccnc2)c(=O)n(-c2ccccc2)n1C` [Nifenazone], with 1.01 (inactive); and `N[C@@H](C(=O)N[C@@H]1C(=O)N2C(C(=O)O)=C(Cl)CS[C@H]12)c1ccccc1` [Cefaclor hydrate], with 0.97 (inactive). `C[C@@H](O)[C@H]1C(=O)N2C(C(=O)O)=C(S[C@@H]3CN[C@H](C(=O)N(C)C)C3)[C@H](C)[C@H]12` [Meropenem]: the “growth AUC normalised to DMSO control” value was 0.283 (active).

In the case of `O=C1CCC(N2C(=O)c3ccccc3C2=O)C(=O)N1` (stereo not drawn) [Thalidomide], the “growth AUC normalised to DMSO control” value was 0.97 (inactive). Then `CC[N+](C)(CC)CCC[n+]1c(-c2ccccc2)c2cc(N)ccc2c2ccc(N)cc21` [Propidium iodide], with 1.04 (inactive). Next, `CCCNC(C)C(=O)Nc1c(C)csc1C(=O)OC` (stereo not drawn) [Articaine hydrochloride]: 1.01 (inactive).
